# Reference: PubChem BioAssay (NCI)
# About 83,000 compounds went through this panel and 20% of them were active in at least one assay; those are over-represented in the sample as a whole.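 Note: values are percent growth. 100 is the growth of untreated cells, values between 100 and 0 indicate rising inhibition; between -100 and 0 indicates cell death.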 A number with no mark means an inactive call. Active and inactive are the calls of the source. How the source made its calls: active means growth percent below 10; inactive means the rest.
# Legend:
# Assay in all cases: NCI-60 one-dose screen, 48 h (100 = growth as untreated, 0 = no growth, -100 = all killed)
# Conditions in all cases: 10 µM unless noted
# [1] = tested on: T-47D breast
# [2] = tested on: BT-549 breast
# [3] = tested on: MDA-MB-435 melanoma
# [4] = tested on: SW-620 colon
# [5] = tested on: MCF7 breast
# [6] = tested on: HCT-116 colon
# [7] = tested on: HCC-2998 colon
# [8] = tested on: KM12 colon
SMILES,growth [1],growth [2],growth [3],growth [4],growth [5],growth [6],growth [7],growth [8]
CCNC(=O)Oc1ccc(/C(=C(/C)c2ccc(OC)cc2)c2ccc(OCCN3CCCCCC3)cc2)cc1,26.6%,73.3%,43.7%,-25.9% (active),8.81% (active),13.4%,67.9%,39.6%
CC1=C(C)C(=O)C(Nc2cccc(C(=O)OC(C)(C)C)c2)=CC1=O,65%,82.6%,87.1%,94.8%,46%,75.2%,103%,88.7%
COc1ccc2c(c1)c(-c1nc(N)nnc1-c1c[nH]c3ccccc13)cn2C,41.2%,49.2%,-47.8% (active),17.2%,15%,23.1%,82.9%,24.4%
COC(=O)c1cccc(NC2=CC(=O)C(C)=C(C)C2=O)c1,64.4%,101%,101%,104%,71.3%,66.7%,110%,97.1%
Cc1ccc(S(=O)(=O)c2nc(-c3ccc(F)cc3)oc2S(C)(=O)=O)cc1,60.8%,43%,77.2%,-66.3% (active),33.6%,36.3%,102%,103%
Clc1ccc2[nH]cc(-c3nn4cc(-c5ccncc5)nc4s3)c2c1,6.38% (active),-54.3% (active),51%,50.7%,24.2%,10.8%,85.3%,47.7%
Cc1ccc(-c2csc(N/N=C/c3cccs3)n2)cc1,72.6%,112%,98%,108%,70.8%,70%,115%,90.8%
CC[C@]12CC(C(=O)OC)=C3Nc4ccccc4[C@@]34CCN(C14)[C@@H]1c3cc4c(cc3O[C@@H]1[C@H]2O)NC1=C(C(=O)OC)C[C@@]2(CC)C3N(CC[C@@]143)C[C@H]1O[C@H]12 (some centres undefined),18.2%,33.9%,-10.9% (active),23.5%,4.36% (active),2.44% (active),-41.3% (active),13.4%
O=C(CCCCCC/C=C\c1csc(Br)n1)NO,76.3%,103%,84.4%,78.2%,73.1%,52.5%,98.5%,91.7%
Cc1ccc2c(n1)C(=O)C(Cl)=C(Nc1ccc(C(F)(F)F)cc1)C2=O,-25.5% (active),130%,95.8%,-10.5% (active),-56.1% (active),1.42% (active),97.9%,98.2%
O=C(/C=C/Nc1ccc(S(=O)(=O)Nc2ncccn2)cc1)c1ccc(N=Cc2c(O)[nH]c3ccccc23)cc1,93.1%,101%,100%,112%,87.4%,111%,109%,37.3%
CC(C)(C)OC(=O)Nc1ccc(-c2cccc(Oc3ccc4nnc(Cl)n4n3)c2)cc1,59.3%,58.8%,83.7%,97.3%,74.8%,43.9%,109%,88.2%
CCOC(=O)c1ccc(NC2=CC(=O)C(C)=C(C)C2=O)cc1,43.2%,91.1%,44.2%,101%,62.7%,56.5%,101%,46.1%
O=C(O)c1ccc(-n2c(=O)n(-c3cccc(C(F)(F)F)c3)c(=O)c3cc(-c4ccc(F)cc4F)ccc32)cc1,-5.81% (active),-3.47% (active),5.93% (active),15.5%,1.46% (active),4.2% (active),13.4%,4.47% (active)
Brc1ccc(-c2cc(-c3ccc4c(c3)OCCO4)n[nH]2)s1,22.5%,62%,-38.1% (active),34.7%,7.62% (active),24.7%,42.1%,28.2%
C#C[C@]1(O)CC[C@H]2[C@@H]3CC=C4c5sc(Nc6cccc(F)c6)nc5CC[C@]4(C)[C@H]3CC[C@@]21C,29.9%,19.4%,29.9%,8.9% (active),0.863% (active),2.09% (active),42%,13.7%
COc1ccc(/C=N/NC(=O)CSc2nc(-c3cnccn3)cc(-c3cccs3)c2C#N)cc1,68.7%,49.2%,81.6%,93%,76.8%,22.4%,79.1%,64.7%
O=S(=O)(NCCCNc1nccc(-c2[nH]c(-c3ccccc3)nc2-c2ccc(F)c(O)c2)n1)c1cccc2ccccc12,51.3%,69.2%,36.9%,68.9%,44.9%,34.6%,99%,55.7%
Fc1ccc(-c2cn3c(-c4c[nH]c5ccc(Br)cc45)csc3n2)cc1,66.3%,95.4%,83.1%,81.4%,60.9%,73.8%,100%,66.5%
C#Cc1cc(OC)c(C(=O)Nc2ccc(F)cc2C(=O)Nc2cccc(S(=O)(=O)C(F)(F)F)c2)cn1,23.4%,1.8% (active),10.2%,5.83% (active),13.1%,3.82% (active),47.8%,4.44% (active)
C/C(CC1(O)C(=O)Nc2ccccc21)=N\O (centres undefined),83.7%,101%,104%,94.5%,95.2%,98.1%,111%,101%
CC(Nc1ncnc2ccc(-c3cnc4cnccn34)cc12)c1ccccc1 (centres undefined),17.5%,47.9%,69.1%,85.7%,33.5%,72.3%,80.7%,41.6%
CCOC(=O)C1=C(C)NC(C)=C(C(=O)OC(C)C)C1c1cccc(C#N)c1 (centres undefined),95.1%,126%,104%,99.2%,94.5%,94%,104%,98%
O=S(=O)(Oc1ccc(-c2cn3ccoc3n2)cc1)c1cccc(C(F)(F)F)c1,85.5%,98.8%,101%,103%,89.5%,102%,99.8%,95.7%
C=C(C)[C@@H]1CC[C@]2(C(=O)O)CC[C@]3(C)[C@H](CC[C@@H]4[C@@]5(C)C/C(=C/c6ccccn6)C(=O)C(C)(C)[C@@H]5CC[C@]43C)[C@@H]12,19%,45.8%,36.6%,27.9%,18.7%,13.5%,31.3%,30.6%
Cc1csc(/N=C(N)/N=C(\N)c2cccs2)n1,95.9%,134%,106%,106%,81.2%,107%,116%,97.8%
CNC(=O)c1cc(-c2ccc(NC(=S)Nc3cccc(C(F)(F)F)c3)cc2)nc2cccnc12,102%,104%,95.9%,96.8%,80.3%,103%,116%,98.8%
N#Cc1nc(-c2ccc(Cl)cc2)oc1N1CCC(S(=O)(=O)N2CCOCC2)CC1,103%,103%,99%,95.9%,94.3%,101%,102%,105%
